Source: PubChem BioAssay (several laboratories)
tim23-1 inh = tim23-1 yeast growth inhibition; S. cerevisiae tim23-1 growth, BacTiter-Glo luminescence, 24 h; inhibition, % at 20 µM; 330,000 tested, 1.3% active; AID 463212;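 active means growth inhibition of the mutant yeast at or above 50%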;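 further: temperature-sensitive mutant grown at 25 °C; plate controls were DMSO-treated mutant yeast for no effect and medium wells lacking yeast for full effect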
SKKanGAS inh = SKKanGAS growth inhibition | S. pyogenes SKKanGAS, kanamycin growth, BacTiter-Glo, 6 h | inhibition, % at 7.5 µM | 300,000 tested, 1.3% active | AID 1662;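 active means mean replicate score, as percent of positive control median, at least 50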;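 further: strain carries kanamycin resistance gene driven by streptokinase promoter and grows in 40 µg/ml kanamycin; loss of luminescence reflects streptokinase promoter inhibition or plain growth inhibition; 0% = median of DMSO wells and 100% = positive control at its reference dose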
NLRP3 yeast inh = inhibitors of NALP3 inflammasome in yeast | inhibition, % at 10 µM | AID 2825 | Yeast reconstituted NLRP3/ASC/caspase-1, beta-gal luminescence, 24 h | 330,000 tested, 0.39% active;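 active means inhibition of 50% or more; inactive means inhibition below 50%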;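 further: plate controls were induced DMSO wells for no effect and uninduced yeast grown without galactose for full effect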
NALP1 inh = inhibitors of NALP1 inflammasome in yeast. S. cerevisiae NALP1/ASC/caspase-1 growth, X-gal OD620, 72 h. inhibition, % at 10 µM. 280,000 tested, 0.61% active. AID 2071; in the data active means inhibition mostly above about 24%, no sharp cut-off; inactive means mostly below about 32%
tim10-1 inh = inhibits growth of tim10-1 mutant yeast; 330,000 tested, 2.2% active; inhibition, % at 20 µM; S. cerevisiae tim10-1 ts strain growth, BacTiter-Glo, 24 h;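 active means inhibition of at least 40%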;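 further: mutant grown at 25 °C; 0% = DMSO wells with yeast and 100% = wells holding no yeast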
TIM10 inh = inhibits growth of TIM10 yeast strain; S. cerevisiae TIM10 strain growth, BacTiter-Glo luminescence, 24 h; inhibition, % at 10 µM; 330,000 tested, 1.4% active;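 active means inhibition of 40% or more at the single tested concentration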;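 further: wild-type TIM10 isogenic control strain grown at permissive 25 °C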
tim10-1 confirm = tim10-1 yeast growth inhibition, confirmed. shares compounds with tim10-1 inh. 7,400 tested, 56% active. S. cerevisiae tim10-1 ts strain growth, BacTiter-Glo, 24 h. inhibition, % at 20 µM;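 active means inhibition of yeast growth at or above a set limit in either of two repeat tests at 20 µM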;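 further: tim10-1 mutant grown at permissive 25 °C to find synthetic lethal compounds; 0% = DMSO yeast wells and 100% = medium wells without yeast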
Active calls of the source: *; x = not tested or not shown. The list is not random: actives were taken first. Their share in the collection is about 4.9%.

SMILES | tim23-1 inh | SKKanGAS inh | NLRP3 yeast inh | NALP1 inh | tim10-1 inh | TIM10 inh | tim10-1 confirm
CC(C)c1ccc(S(=O)(=O)Nc2ccc(SC(F)F)cc2)cc1 | 43 | 27 | 5 | 30 | 50* | 26 | 28*
CN(C(=S)NC(=O)c1ccc(F)cc1)C1CCCCC1 | 34 | -1 | 33 | 5 | 20 | 17 | x
Cc1nnc(SCCC(=O)Nc2ccccc2Cl)o1 | 6 | -1 | 12 | 5 | 7 | -4 | x
C/C(=N\NC(=S)NC(C)C)c1ccc(Cl)c([N+](=O)[O-])c1 | 16 | 6 | 4 | 13 | 3 | -8 | x
COc1ccccc1NC(=O)c1cccc(S(=O)(=O)N2CCN(c3ccccc3)CC2)c1 | 29 | x | 22 | x | 27 | 24 | x
Cc1ccc(C(=O)NCCOC23CC4CC(CC(C4)C2)C3)cc1 | 45 | -7 | 15 | 19 | 33 | 33 | x
O=C(C1CCC1)N1CCc2cc(S(=O)(=O)NCC3COc4ccccc4O3)ccc21 (stereo not given) | 1 | 6 | 9 | 3 | 11 | 26 | x
CCn1c(=O)n(CC)c2cc(N3CCCC3)c(NC(=O)c3cccc(OC)c3)cc21 | 35 | 0 | 9 | 22 | 47* | 6 | -7
CC(NC(=O)c1ccco1)C(=O)OCc1cccc(C(F)(F)F)c1 (stereo not given) | 19 | x | 5 | x | -9 | -6 | x
CCCCCCCCOC(=O)c1c(CSC(=N)N)n(C)c2cc(Br)c(OC(C)=O)cc12 | 39 | 75* | -3 | -4 | 46* | 25 | 26
COc1ccc(-c2oc3ccc(N4CCOCC4)cc3c2C#CC2(O)CCCCC2)cc1 | 36 | 69* | 0 | x | 41* | 23 | 12
CCOC(=O)Nc1ccc2c(CNC(C)c3ccccc3OC)cc(=O)oc2c1 (stereo not given) | 32 | 2 | 15 | 14 | 47* | 15 | 22
CCN(CC)c1ccc(S(=O)(=O)N2CCOCC2)cc1NC(=O)CN1CCc2ccccc2C1 | 11 | -5 | 10 | 34 | 50* | 31 | 10
O=C(CCc1ccccc1)N[C@@H]1c2ccccc2CC[C@H]1OCc1ccccc1 | 41 | x | x | x | 28 | -4 | x
Cc1ccc(C)c(NS(=O)(=O)c2ccc(-c3coc(C)n3)cc2)c1 | 42 | -1 | 9 | 7 | 41* | 10 | 24
CC(=O)Nc1nc2c(C)c(Cl)ccc2s1 | 3 | -2 | 7 | x | -5 | -8 | x
CCOc1ccc(OCCC(=O)OCC(=O)Nc2cc(OCC)c(N3CCOCC3)cc2OCC)cc1 | 49 | -1 | 19 | x | 46* | 28 | 31
CCn1c(SCc2cccc(C)c2)nnc1-c1ccc(C)cc1 | 44 | 3 | 19 | 9 | 47* | 22 | 30*
C=CCOC(=O)C1=C(C)N=C2SCCC(=O)N2C1/C=C/c1ccccc1 (stereo not given) | 14 | 8 | -17 | 23 | 42* | 18 | 14
Cc1cc(O)c(C(C[N+](=O)[O-])c2ccc(Cl)cc2Cl)c(=O)o1 (stereo not given) | 27 | 0 | 12 | -8 | 43* | 27 | 26
Cc1cc(-c2nn3c(-c4ccccc4)nnc3s2)c2ccccc2n1 | 17 | -9 | 10 | 37 | 31 | 27 | x
COc1ccc(C=C(c2nc3ccccc3s2)c2nc3ccccc3s2)cc1O | 35 | 14 | 21 | 32 | 30 | 30 | x
O=c1c2ccccc2oc2ccc(C#CC3(O)CCCCC3)cc12 | 30 | 6 | -17 | x | 45* | 21 | 36*
Cc1ccc(Nc2nnc(C3C(=O)N(C)C4(C)CC3c3cc(Br)ccc3O4)s2)cc1 (stereo not given) | 18 | 36 | -13 | 24 | 45* | 22 | 6
COc1ccccc1N(C(=O)c1snc(C(N)=O)c1N)C(C(=O)NC1CCCCC1)c1cccc(OC)c1OC (stereo not given) | 12 | 3 | 29 | 10 | 18 | -11 | x
SMILES | tim23-1 inh | SKKanGAS inh | NLRP3 yeast inh | NALP1 inh | tim10-1 inh | TIM10 inh | tim10-1 confirm
Cc1cc(SCC(=O)OCC(=O)N(C)c2ccccc2)nc2ccccc12 | 29 | 14 | 14 | x | 20 | 24 | x
O=C(Nc1cc(Cl)ccc1Cl)c1ccc(OC(=O)c2ccco2)cc1 | -4 | -3 | 25 | 6 | 17 | 4 | x
O=C(NCCO)c1ccc2c3n(nc2c1)-c1ccc(Cl)cc1CO3 | -5 | -8 | 7 | 7 | 10 | 1 | x
CC(NC(=O)Cc1cccs1)C(c1cccs1)N1CCN(c2ccccc2F)CC1 (stereo not given) | 32 | 5 | -1 | 3 | 46* | 31 | 37*
O=C(NC1CCCCCC1)c1ccc[nH]c1=S | 7 | 6 | 3 | -7 | 44* | 16 | 30
COc1ccc(C(CCNC(C)c2ccccc2)c2ccc(F)cc2)cc1 (stereo not given) | 45 | 2 | 29 | 43* | 51* | 19 | 36*
Cn1cc(C(=O)NCCN2CCN(c3cccc(Cl)c3)CC2)c2c3ccccc3n(C)c2c1=O | 26 | 10 | 15 | 6 | 46* | 13 | 14
C/C1=C\CCC2C(/C=C(\C)CC1)OC(=O)C2CN1CCCCC1 (stereo not given) | 35 | 0 | -14 | 3 | 40* | 30 | 43*
COc1ccc(C(=O)C(C)N(C(=O)c2ccc(Cl)cc2Cl)N2C(=O)C3C4C=CC(C4)C3C2=O)cc1 (stereo not given) | 42 | 0 | 10 | 1 | 47* | 22 | 21
CCCc1[nH][nH]c(=O)c1C(c1ccc(Cl)cc1)C(C#N)C#N (stereo not given) | 42 | -2 | 31 | -5 | 46* | 36 | 24
CCC(=O)Nc1ccc(C2C(=O)c3ccccc3C2=O)cc1 | 30 | 13 | 9 | 16 | 42* | 18 | 22
Cn1c(=O)c(C(=O)c2ccccc2)nc2ccccc21 | 10 | -4 | 9 | 7 | 5 | -1 | x
CN(C)C(CNc1ncnc2sccc12)c1cccs1 (stereo not given) | 2 | -11 | 11 | -13 | 2 | 2 | x
Cc1ccc(NC(=O)C(OC(=O)c2ccc(C=O)cc2)c2ccccc2)cc1Cl (stereo not given) | 4 | 31 | 12 | 30 | 12 | 14 | x
O=[N+]([O-])c1ccc(N=NNc2ccccc2)cc1 | 26 | -3 | -36 | -2 | 42* | 14 | 34*
CCCCn1c(=N)c(S(=O)(=O)c2ccc(Br)cc2)cc2c(=O)n3cccc(C)c3nc21 | 27 | -6 | 8 | -6 | 44* | 3 | -14
COc1ccc(CCNC(=O)C(NS(=O)(=O)c2cccc3nsnc23)C(C)C)cc1OC (stereo not given) | -4 | -1 | 5 | 1 | -2 | 9 | x
CN(C)CCCN1c2ccccc2CCc2ccc(Cl)cc21 | 22 | 2 | 40 | 38 | 53* | 17 | 32*
COc1ccc(S(=O)(=O)N2CCN(CCOc3ccc(Br)cc3)CC2)cc1OC | 32 | x | 24 | x | 20 | 13 | x
O=C(NNC(=S)NC(=O)c1cccc([N+](=O)[O-])c1)c1ccc(O)cc1 | 9 | 0 | -7 | -10 | 11 | 4 | x
COc1ccc(C(CCN2CCN(c3ccccc3)CC2)c2c(O)cc(OC)cc2OC)cc1 (stereo not given) | 14 | -2 | 14 | 8 | 6 | 9 | x
Cc1ccc(/C=N/NC(=O)CSc2nc3ccccc3s2)o1 | 16 | -2 | 19 | 27 | 12 | 21 | x
CCOc1ccccc1NC(=O)C(OC(=O)c1ccc(O)cc1)c1ccccc1 (stereo not given) | 35 | 26 | 19 | 16 | 42* | 33 | 38*
